The results in this text go back to PMC5700166.

In this assay the target is T1, GST-Dm-Relish (Drosophila melanogaster, UniProt Q94527 99-473).
T1 sequence: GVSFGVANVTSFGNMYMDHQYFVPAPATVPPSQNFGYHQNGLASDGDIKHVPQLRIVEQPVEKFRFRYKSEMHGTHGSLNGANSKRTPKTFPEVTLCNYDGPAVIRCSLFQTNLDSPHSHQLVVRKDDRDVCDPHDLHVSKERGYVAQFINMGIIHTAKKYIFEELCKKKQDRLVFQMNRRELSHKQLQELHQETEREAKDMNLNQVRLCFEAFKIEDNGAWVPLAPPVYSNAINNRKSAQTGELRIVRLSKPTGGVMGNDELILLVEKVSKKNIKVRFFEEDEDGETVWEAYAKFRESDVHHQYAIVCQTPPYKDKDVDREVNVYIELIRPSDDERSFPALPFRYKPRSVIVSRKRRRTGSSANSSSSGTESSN
In words: protein-binding microarray (PBM); PBM: ~300 nM protein, 6 mM HEPES pH 7.8, 80 mM KCl, 0.5 mM EDTA, 0.5 mM EGTA, 6% glycerol, 35 ng/ul poly-dIdC, 1% milk, 1 h, room temperature; Ap Aiptasia and Nv Nematostella (sea anemones) / Co Capsaspora / Aq Amphimedon (sponge) / Dm Drosophila / Hu human; RHD is the Rel homology domain; high values mean tight binding. As to conditions: dsDNA, one strand shown.
For the sequence “CCGATTAACATCAGTGGTTACCATGATGTTAATCGGGTCTTGATTCGCTTGACGCTGCTG”, the binding signal was 2.13 z-score.
“CCGATTAACATCAAAATTCCATATGATGTTAATCGGGTCTTGATTCGCTTGACGCTGCTG” yielded a binding signal of 1.14 z-score.
Regarding “CCGATTAACATCACGTGGATTCCTGATGTTAATCGGGTCTTGATTCGCTTGACGCTGCTG”, the binding signal came to 1.66 z-score.
The sequence “CCGATTAACATCAGGAAAGAACATGATGTTAATCGGGTCTTGATTCGCTTGACGCTGCTG” displayed a binding signal of 3.57 z-score.
For “CCGATTAACATCACCCGAGTGCGTGATGTTAATCGGGTCTTGATTCGCTTGACGCTGCTG”, the binding signal was determined as 1.01 z-score.
“CCGATTAACATCAGGAAAACACATGATGTTAATCGGGTCTTGATTCGCTTGACGCTGCTG” had a binding signal of 2.56 z-score.
“CCGATTAACATCATGTGGTTCTCTGATGTTAATCGGGTCTTGATTCGCTTGACGCTGCTG”: the binding signal came out at 1.1 z-score.
Then “CCGATTAACATCACCGAATTTGGTGATGTTAATCGGGTCTTGATTCGCTTGACGCTGCTG”, with 1.44 z-score.
For “CCGATTAACATCAAGTGATTTCCTGATGTTAATCGGGTCTTGATTCGCTTGACGCTGCTG”, the binding signal is 4.18 z-score.
For the sequence “CCGATTAACATCACGTAAACTCCTGATGTTAATCGGGTCTTGATTCGCTTGACGCTGCTG”, the binding signal came to 1.72 z-score.
In the case of “CCGATTAACATCACAAAAAATTTTGATGTTAATCGGGTCTTGATTCGCTTGACGCTGCTG”, the binding signal was 2.12 z-score.
In the case of “CCGATTAACATCAGGAAAAACACTGATGTTAATCGGGTCTTGATTCGCTTGACGCTGCTG”, the binding signal turned out to be 2.61 z-score.
With “CCGATTAACATCACAAGAATTCCTGATGTTAATCGGGTCTTGATTCGCTTGACGCTGCTG”, the binding signal is 1.19 z-score.
“CCGATTAACATCACGTACATTCCTGATGTTAATCGGGTCTTGATTCGCTTGACGCTGCTG” displayed a binding signal of 1.63 z-score.
